Where “and” joins values, the source holds several entries; their conditions need not be identical. Identical values can stand only once. The panel holds about 83,000 compounds, 20% with a hit somewhere; the sample as a whole holds those more often.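 Step 1: grow cells in 96-well plates. Step 2: add test compound at a single concentration. Step 3: incubate 48 h. Step 4: record percent growth.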 Values without a mark were called inactive. Calls of active or inactive are those of the source. The calls were made as follows: active = growth percent below 10; inactive = the rest.

The subject of one assay is HCC-2998 colon. Put plainly: NCI-60 one-dose screen, 48 h (100 = growth as untreated, 0 = no growth, -100 = all killed). The conditions noted are these: 10 µM unless noted.
As to `O=C(Nc1ccc(F)cc1)c1cc2cc(Nc3nc(-c4ccccc4)nc4ccccc34)ccc2oc1=O`, the growth is 113%.
On to `COC(=O)c1c2c(c(C)[n+]([O-])c1C)C(=O)C(NCCN1CCOCC1)=CC2=O`, for which the growth is 74.1%.
Regarding `COc1c(O)c(O)cc2c3c(oc12)CC(c1ccc2c(c1)OCO2)CC3=O` (stereo unspecified), the growth was 92.9%.
On the same count and under the same terms, then `O=C1CCCCN1CCCCC#Cc1cccc(C#Cc2cccnc2)c1`, with 77.2%; and `Cc1ccc(-c2nc3nc(-c4ccc(Cl)cc4)nc(N4CCCNCC4)c3o2)cc1`, with -78.8% (active).
On the same count and under the same terms, under `CC(=O)c1c(C)nc2ccccc2c1/C=C/c1cccc(C)c1` stands 79.4%; under `CCOC(=O)C(=CCC(C)C)C(=O)OCC`, 92.4%; under `BrC1=C(Br)C(Br)(Br)C(Br)=C1Br`, 103%.
For the compound `COc1ccc(-c2csc(NC(=O)CN3CCN(CCO)CC3)n2)cc1NS(=O)(=O)c1cccc2c(N(C)C)cccc12`, the growth was 73.2%.
Same read-out and setting: then `Cc1nnc(NS(=O)(=O)c2ccc(N=Nc3ccc(N)nc3N)cc2)s1`, with 105%.
On to `CCCCCCCCCCCCCCCCCCn1cc(COc2ccc(C=O)cc2)nn1`, for which the growth was 99.8%.
For `C=C(C)[C@@H]1CC[C@]2(C(=O)O)CC[C@]3(C)[C@H](CC[C@@H]4[C@@]5(C)CCC(N)C(C)(C)[C@@H]5CC[C@]43C)[C@@H]12` (stereo partly specified), the growth was 23.8%.
For the compound `Cc1ccc(-c2nc3nc(-c4ccc(Br)cc4)nc(N4CCCNCC4)c3o2)cc1`, the growth is -80.7% (active).
On the same count and under the same terms, then `O=C(Nc1ncc(Cc2cccc(C(F)(F)F)c2)s1)c1ccc2c(c1)OCCO2`, with 20.3%; and `COCCn1cc(-c2nc(-c3cn(CCOC)c4ncccc34)cs2)c2ccccc21`, with 42.2%.
Take `O=C(N=Nc1c(O)[nH]c2ccccc12)Nc1ccccc1Cl`: the growth was 78.2%.
On the same count and under the same terms, then `CC1(C)C(N)=Nc2cc(OCCCN3Cc4ccc(OCCc5cn(CC(=O)N6CCC(CCN7CCCC7)CC6)nn5)cc4C3)c(OCC3CC3)cc21`, with 122%; and `COc1ccc(CN2CCc3c(Cl)nc(N)nc3C2=O)c(OC)c1`, with -85.9% [100 µM] (active); and `C=C(CNCCO)[C@@H]1CC[C@]2(CO)CC[C@]3(C)[C@H](CC[C@@H]4[C@@]5(C)CCC(NCCc6ccc(O)cc6)C(C)(C)[C@@H]5CC[C@]43C)[C@@H]12` (stereo partly specified), with -94.8% (active).
Turning to `COc1ccc2nc3cc(Cl)ccc3c(NCCCNCCC(C)O)c2c1` (stereo unspecified), the growth is -60.9% (active).
As for `Clc1ccc(CNc2ccc3nc(CCC4CCCCC4)[nH]c3c2)cc1`, the growth was -57.6% (active).
Same read-out and setting: under `Nc1n[nH]c2cccc(C#Cc3cccc(NC(=O)c4ccc(N5CCOCC5)c(C(F)(F)F)c4)c3)c12` stands 6.77% (active); under `ON=C1CCCCCCCC1`, 100% and 103%.
For the compound `Cc1ccc(C(=O)Nc2ccc(CN3CCN(C)CC3)c(C(F)(F)F)c2)cc1C#Cc1cnc(N)cc1C#N`, the growth was -77.3% (active).
Still for that read-out and setting: under `COc1nc(=O)n(C2C=CC(=O)O2)cc1F` (stereo unspecified) stands 133%.
The same measure, in the same setting: under `OB(O)c1ccsc1-c1nc2ccc3[nH]ncc3c2c2c1CCCC2` stands 66%; under `Cc1ccc(NC(=O)c2sc3nc(C)c(C(=O)c4ccccc4)cc3c2N)cc1`, 106%; under `O=C1C(c2c[nH]c3ccccc23)=C(c2coc3cc(Br)ccc23)C(=O)N1O`, 100%.
In the case of `O=C1Nc2ccccc2/C1=C/c1cccn1CCCCCn1c2ccccc2c(=O)c2ccccc21`, the growth was 42.5%.
Regarding `O=C(/C=C/c1ccc(Cl)s1)c1ccc(Cl)s1`, the growth was 98.8% and 102%.
Take `NC(N)=NC(N)=NCCCc1ccco1`: the growth is 106%.
On the same count and under the same terms, then `Cc1nc2sc(C(=O)Nc3cccc(Cl)c3C)c(N)c2cc1C(O)c1ccccc1` (stereo unspecified), with 13.4%; and `COc1cc2ncnc(Nc3ccc(F)c(Cl)c3)c2cc1OCC(=O)N1CCCCC1`, with 92.7%; and `S=c1nc(CS)[nH]c2ccccc12`, with 110%.
`O=C1/C(=C/c2cn(-c3ccccc3)nc2-c2ccccc2)SC(=S)N1c1ccccc1`: the growth is 96.6%.
The same measure, in the same setting: under `O=C(c1ccc(Nc2nccc(NCCCNc3ccnc4cc(Cl)ccc34)n2)cc1)N1CCCCC1` stands 26%; under `O=C1/C(=C/c2cn(-c3ccccc3)nc2-c2ccccc2)SC(=S)N1c1ccc(Cl)cc1`, 76.3%; under `COc1cc(/C=C2\C(=O)N(CCCCn3c4ccccc4c(=O)c4ccccc43)c3ccccc32)cc(OC)c1O`, 92.4%.

In a further assay the test system is KM12 colon. The description is as above. The conditions noted are these: 10 µM unless noted.
As for `O=C(Nc1ccc(F)cc1)c1cc2cc(Nc3nc(-c4ccccc4)nc4ccccc34)ccc2oc1=O`, the growth is 102%.
On to `COC(=O)c1c2c(c(C)[n+]([O-])c1C)C(=O)C(NCCN1CCOCC1)=CC2=O`, for which the growth was 71.6%.
Consider `COc1c(O)c(O)cc2c3c(oc12)CC(c1ccc2c(c1)OCO2)CC3=O` (stereo unspecified), for which the growth was 66%.
For `O=C1CCCCN1CCCCC#Cc1cccc(C#Cc2cccnc2)c1`, the growth was 73.6%.
For `Cc1ccc(-c2nc3nc(-c4ccc(Cl)cc4)nc(N4CCCNCC4)c3o2)cc1`, the growth was -88.7% (active).
Turning to `CC(=O)c1c(C)nc2ccccc2c1/C=C/c1cccc(C)c1`, the growth is 52.1%.
Regarding `CCOC(=O)C(=CCC(C)C)C(=O)OCC`, the growth is 110%.
As for `BrC1=C(Br)C(Br)(Br)C(Br)=C1Br`, the growth was 103%.
On the same count and under the same terms, then `COc1ccc(-c2csc(NC(=O)CN3CCN(CCO)CC3)n2)cc1NS(=O)(=O)c1cccc2c(N(C)C)cccc12`, with 77.2%; and `Cc1nnc(NS(=O)(=O)c2ccc(N=Nc3ccc(N)nc3N)cc2)s1`, with 104% and 103%.
Take `CCCCCCCCCCCCCCCCCCn1cc(COc2ccc(C=O)cc2)nn1`: the growth is 86.3%.
For `C=C(C)[C@@H]1CC[C@]2(C(=O)O)CC[C@]3(C)[C@H](CC[C@@H]4[C@@]5(C)CCC(N)C(C)(C)[C@@H]5CC[C@]43C)[C@@H]12` (stereo partly specified), the growth was 24.2%.
Turning to `Cc1ccc(-c2nc3nc(-c4ccc(Br)cc4)nc(N4CCCNCC4)c3o2)cc1`, the growth is -90.9% (active).
Same read-out and setting: under `O=C(Nc1ncc(Cc2cccc(C(F)(F)F)c2)s1)c1ccc2c(c1)OCCO2` stands 11.1%.
For the compound `COCCn1cc(-c2nc(-c3cn(CCOC)c4ncccc34)cs2)c2ccccc21`, the growth is 21.1%.
On to `O=C(N=Nc1c(O)[nH]c2ccccc12)Nc1ccccc1Cl`, for which the growth is 53.6%.
As for `CC1(C)C(N)=Nc2cc(OCCCN3Cc4ccc(OCCc5cn(CC(=O)N6CCC(CCN7CCCC7)CC6)nn5)cc4C3)c(OCC3CC3)cc21`, the growth is 107%.
On to `COc1ccc(CN2CCc3c(Cl)nc(N)nc3C2=O)c(OC)c1`, for which the growth is 11.1% [100 µM].
As for `C=C(CNCCO)[C@@H]1CC[C@]2(CO)CC[C@]3(C)[C@H](CC[C@@H]4[C@@]5(C)CCC(NCCc6ccc(O)cc6)C(C)(C)[C@@H]5CC[C@]43C)[C@@H]12` (stereo partly specified), the growth is -81.2% (active).
Regarding `COc1ccc2nc3cc(Cl)ccc3c(NCCCNCCC(C)O)c2c1` (stereo unspecified), the growth is -20% (active).
The same measure, in the same setting: under `Clc1ccc(CNc2ccc3nc(CCC4CCCCC4)[nH]c3c2)cc1` stands 50.7%.
Consider `Nc1n[nH]c2cccc(C#Cc3cccc(NC(=O)c4ccc(N5CCOCC5)c(C(F)(F)F)c4)c3)c12`, for which the growth was 21.4%.
On to `ON=C1CCCCCCCC1`, for which the growth was 97% and 97.8%.
On to `Cc1ccc(C(=O)Nc2ccc(CN3CCN(C)CC3)c(C(F)(F)F)c2)cc1C#Cc1cnc(N)cc1C#N`, for which the growth was -69.8% (active).
Take `COc1nc(=O)n(C2C=CC(=O)O2)cc1F` (stereo unspecified): the growth was 103%.
In the case of `OB(O)c1ccsc1-c1nc2ccc3[nH]ncc3c2c2c1CCCC2`, the growth was 38.1%.
On to `Cc1ccc(NC(=O)c2sc3nc(C)c(C(=O)c4ccccc4)cc3c2N)cc1`, for which the growth was 76.2%.
`O=C1C(c2c[nH]c3ccccc23)=C(c2coc3cc(Br)ccc23)C(=O)N1O`: the growth was 97.9%.
Turning to `O=C1Nc2ccccc2/C1=C/c1cccn1CCCCCn1c2ccccc2c(=O)c2ccccc21`, the growth is 12.1%.
On to `O=C(/C=C/c1ccc(Cl)s1)c1ccc(Cl)s1`, for which the growth is 89% and 95.9%.
Same read-out and setting: then `NC(N)=NC(N)=NCCCc1ccco1`, with 101%.
Regarding `Cc1nc2sc(C(=O)Nc3cccc(Cl)c3C)c(N)c2cc1C(O)c1ccccc1` (stereo unspecified), the growth was 10.5%.
On to `COc1cc2ncnc(Nc3ccc(F)c(Cl)c3)c2cc1OCC(=O)N1CCCCC1`, for which the growth is 95.4%.
In the case of `S=c1nc(CS)[nH]c2ccccc12`, the growth was 100%.
Turning to `O=C1/C(=C/c2cn(-c3ccccc3)nc2-c2ccccc2)SC(=S)N1c1ccccc1`, the growth is 101%.
Consider `O=C(c1ccc(Nc2nccc(NCCCNc3ccnc4cc(Cl)ccc34)n2)cc1)N1CCCCC1`, for which the growth is 37.5%.
For `O=C1/C(=C/c2cn(-c3ccccc3)nc2-c2ccccc2)SC(=S)N1c1ccc(Cl)cc1`, the growth was 60.5%.
The same measure, in the same setting: under `COc1cc(/C=C2\C(=O)N(CCCCn3c4ccccc4c(=O)c4ccccc43)c3ccccc32)cc(OC)c1O` stands 58.4%.

The values are drawn from PubChem BioAssay (NCI).
